SMILES strings stand for the structures. In all, about 200,000 compounds went through this assay and about 18,000 (9%) were called active. Rule as the data show it: active = inhibition above about 50%; inactive = the rest. For the sample, actives were picked, then their nearest neighbours and some compounds at random.

The nature of the experiment: antileishmanial activity against promastigotes – primary screen (AID 1063).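 Also: promastigotes grown with compound for 44 hours at 28 °C.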 The note with it: Leishmania major promastigotes, resazurin fluorescence viability; at 10 µM; hits give high values.
Take `COc1ccc2nc(SCc3ccccc3)nc(C)c2c1`: the inhibition is -8.99% (inactive).

In the case of `COc1ccc(/C=C/C(=O)c2ccc(NS(=O)(=O)c3ccc(C)cc3)cc2)cc1O`, the inhibition was 99.6% (active).

On to `N=c1c2c3c(sc2ncn1CCCN1CCOCC1)CCCCC3`, for which the inhibition is 90.5% (active).

For the molecule `Cc1ccc(S(=O)(=O)c2ccc(Cl)cc2)cc1S(=O)(=O)NC(C(=O)O)C(C)C` (centres undefined), the inhibition is 50.9% (active).

Regarding `C/C(=N\NC(=S)NC(C)C)c1ccc(C(C)(C)C)cc1`, the inhibition is 15% (inactive).

With `O=c1oc(/C=C/c2ccccc2)nc2ccccc12`, the inhibition was 1.06% (inactive).

`CCOc1ccc(S(=O)(=O)Nc2nccs2)cc1`: the inhibition was -5.45% (inactive).

Consider `O=C(CCN1CCN(c2ccccc2)CC1)NNC(=S)Nc1ccccc1`, for which the inhibition is -9.65% (inactive).

In the case of `CCCC1CCC(=NNC(=S)NCCc2ccccc2)CC1` (centres undefined), the inhibition is -9.55% (inactive).

On to `CC(C)(C)C(=O)/C(C#N)=C/c1ccc(O)cc1`, for which the inhibition is -4.15% (inactive).

As for `Fc1ccc2nc(N3CCCCC3)sc2c1`, the inhibition was 2.6% (inactive).

As for `O=C(CSc1nc(O)c(Cc2ccccc2)c(=O)[nH]1)Nc1nc2c(s1)CCCC2`, the inhibition was 2.85% (inactive).

Turning to `COC(=O)c1ccc(CSc2nncn2N)cc1`, the inhibition was -3.29% (inactive).

As for `Cc1ccc(N2C(=O)C(CC(=O)Nc3cccc(F)c3)N(CCc3ccncc3)C2=O)cc1` (centres undefined), the inhibition is 1.18% (inactive).

On to `CCc1ccc(/C=C2\SC(N3CCOCC3)=NC2=O)cc1`, for which the inhibition is 12.3% (inactive).

For `COc1ccc(C(=O)Nc2ccc(S(=O)(=O)NC(C)C)cc2)cc1`, the inhibition was -3.72% (inactive).

Take `COCCNC(=O)c1ccccc1NS(=O)(=O)c1ccc(C)c([N+](=O)[O-])c1`: the inhibition was 54.5% (active).

With `O=C(O)c1ccc2c3c(cccc13)C(=O)N(OS(=O)(=O)c1ccccc1)C2=O`, the inhibition is -8.08% (inactive).

For the molecule `COc1ccc(C(=O)COC(=O)c2ccc3ccccc3n2)cc1`, the inhibition was -7.38% (inactive).

Regarding `COc1ccc(C(=O)Nc2ccc(N3CCC(C)CC3)cc2)cc1Br`, the inhibition is -6.43% (inactive).

For the molecule `Cc1ccc(CN2CCN(/N=C/c3cccnc3)CC2)c(C)c1`, the inhibition was 13.4% (inactive).

Take `Cc1ccc(C2CC(c3cccc(NS(C)(=O)=O)c3)=NN2S(C)(=O)=O)cc1` (centres undefined): the inhibition is 10.8% (inactive).

Regarding `CCCCOC(=O)CCCc1ccc([N+](=O)[O-])cc1[N+](=O)[O-]`, the inhibition was 0.48% (inactive).

As to `Cc1ccc(S(=O)(=O)/N=C(\N)c2ccc(F)cc2)cc1`, the inhibition is -1.71% (inactive).

As for `O=C(COC(=O)/C=C/c1cccc(Cl)c1)NCCc1ccccc1`, the inhibition is 53.4% (active).

As for `COc1cc(NC(=S)NCc2ccco2)c(OC)cc1Cl`, the inhibition was 7.75% (inactive).

Regarding `CC(=O)Nc1ccc(/C=N/NC(=O)c2cccs2)cc1`, the inhibition is -2.65% (inactive).

Regarding `O=C(CN1CCN(c2ccc(F)cc2)CC1)Nc1cccc(C(F)(F)F)c1`, the inhibition was -7.62% (inactive).

Take `O=C(NCc1cccnc1)c1nc(-c2cccs2)no1`: the inhibition is 4.89% (inactive).

For `COC(=O)c1ccc(/C=N/OCC(=O)Nc2cc(F)ccc2F)cc1`, the inhibition was 6.63% (inactive).

Take `CCOC(=O)C1=C(c2ccc(OC)cc2)C(=O)c2ccccc2C1=O`: the inhibition was 101% (active).

`CNC(=O)COc1ccc(S(=O)(=O)Nc2ccccc2)cc1`: the inhibition was -0.21% (inactive).

With `O=C(CCNC(=O)c1ccc([N+](=O)[O-])cc1)Nc1ccccc1N1CCOCC1`, the inhibition is 7.58% (inactive).

For `CCN(CC(=O)NCCc1ccccc1)S(=O)(=O)c1ccc(C)cc1`, the inhibition was 48% (inactive).

With `COc1cc(-c2nnn(CC(=O)NCc3ccccc3)n2)cc(OC)c1OC`, the inhibition is 16.3% (inactive).

As for `COc1cc(OC)c(C2=NOC(C(=O)Nc3c(C)n(C)n(-c4ccccc4)c3=O)C2)cc1Cl` (centres undefined), the inhibition was -5.3% (inactive).

With `Cc1cccc(C)c1NC(=S)N(Cc1cccnc1)Cc1ccccc1Cl`, the inhibition is 93.8% (active).

On to `Cn1c(CCC(=O)OCC(=O)NCc2ccccc2Cl)nc(=O)c2ccccc21`, for which the inhibition is -0.71% (inactive).

`CN(C)c1ccc(C=NCCc2ccc(S(N)(=O)=O)cc2)cc1`: the inhibition was 3.91% (inactive).

Consider `O=C(CCC1CCCN(Cc2ccc(O)c(Cl)c2)C1)NCc1ccccc1F` (centres undefined), for which the inhibition was 45.2% (inactive).

In the case of `C=C(C)COc1ccc(-c2n[nH]c(C)c2-c2ccccc2OC)c(O)c1`, the inhibition was -7.88% (inactive).

`Cn1c(CCC(=O)Nc2ccccc2F)nnc1SCC(=O)Nc1ccccc1Cl`: the inhibition was 2.13% (inactive).

`Cc1ccc(S(=O)(=O)NCCN2CCOCC2)cc1C`: the inhibition was -7.43% (inactive).

For `CN(C)CCCNC(=O)c1ccc2[nH]c3ccccc3c2c1`, the inhibition was 13% (inactive).

In the case of `Cc1ccc(CC(=O)Nc2ccc(OC(F)F)c(Cl)c2)cc1C`, the inhibition was 91.2% (active).

Consider `CCc1ccc(NC(=O)N2CCN(c3ccccc3)CC2)cc1`, for which the inhibition was 25.5% (inactive).

Consider `O=C(CC1CCCCC1)NCc1ccco1`, for which the inhibition was -0.08% (inactive).

Turning to `COc1ccc(C2CC(c3cccs3)=NN2C(=O)COC(=O)c2cc3ccccc3cc2O)cc1OC` (centres undefined), the inhibition was 58% (active).

For `CN(Cc1nc2ccccc2c(=O)[nH]1)Cc1cc(=O)oc2ccc3ccccc3c12`, the inhibition was 14.2% (inactive).

For the molecule `COc1cc(NS(=O)(=O)c2ccccc2)ccc1-n1nc(C)cc1C`, the inhibition was -5.46% (inactive).

On to `c1ccc2c(NCC3CCCO3)nc(-c3ccncc3)nc2c1` (centres undefined), for which the inhibition is 3.5% (inactive).

`COc1ccc(/C=N/NC(=O)c2ccncc2)cc1CN1CCCc2ccccc21`: the inhibition was 63.4% (active).

As for `CC(=O)Nc1cc(C(=O)O)ccc1S(=O)(=O)c1ccc(Cl)cc1`, the inhibition is -5.9% (inactive).

Consider `CN(C)c1ccc(C(CNC(=O)c2ccc(F)cc2)c2c[nH]c3ccccc23)cc1` (centres undefined), for which the inhibition was 96.3% (active).

As for `Cn1c(=O)n(Cc2ccco2)c(=N)c2c3c(sc21)CCCC3`, the inhibition was 13.8% (inactive).

Regarding `Cc1cccc(C)c1NC(=O)Nc1ccccc1-n1ccnc1`, the inhibition was -5.13% (inactive).

With `Cc1cccn2c(=O)c3cc(C#N)c(=O)n(CCCN4CCOCC4)c3nc12`, the inhibition was 95.7% (active).

Regarding `Cc1cc(NC(=O)CCC(=O)N(c2cccc(F)c2)C(C(=O)NC2CCCC2)c2ccncc2)no1` (centres undefined), the inhibition was -6.83% (inactive).

In the case of `O=C(O)c1ccc(/C=N/NC(=S)NCc2ccccc2)cc1`, the inhibition was -3.57% (inactive).
